High-throughput results: PubChem, several laboratories
Shown are actives, neighbours in structure and some others; about 5.7% of the full set was active somewhere.
GRIN3A LBD mod: binders of NR3A ligand-binding domain, primary screen, biophysical, differential scanning fluorimetry, uHTS | Glutamate receptor ionotropic, NMDA 3A (GRIN3A) ligand-binding domain | NR3A LBD differential scanning fluorimetry, Tm shift; 0% = protein alone, 100% = glycine-bound protein | Tm shift relative to glycine control, % at 25 µM | hit rate 2.5% among 340,000 | AID 1259313, 2017;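 active = melting temperature shift of at least 10% of the positive control shift, at one fixed dose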
FAS-TE inh: FAS thioesterase domain inhibitors, primary screen, biochemical, fluorescence intensity, uHTS; inhibition, % at 15 µM; Fatty acid synthase (Homo sapiens), P49327; recombinant FAS-TE, OMFH fluorogenic substrate, fluorescence endpoint; hit rate 0.67% among 360,000;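 active = compounds whose normalised, plate-corrected inhibition of enzyme fluorescence in the single-dose primary screen is 50% or more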;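 also: 0% = DMSO with enzyme and 100% = substrate without enzyme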
Myeloid diff 2: induction of myeloid progenitor differentiation, primary screen, cell-based, flow cytometry, MLPCN library. hit rate 1% among 360,000. ER-HoxA9 myeloid progenitors, lysozyme-GFP differentiation. AID 624256, 2012. calls only at 10 µM;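 active = normalized GFP-positive differentiation at or above the plate's own cutoff, the solvent-only control mean plus 3 SD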;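 also: cells exposed to compound for four days before flow analysis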
rCAG RNA binder: binders of r(CAG) RNA repeats, primary screen, biochemical, fluorescence; r(CAG) RNA repeat, TO-PRO-1 dye displacement fluorescence; inhibition, % at 3 µM; hit rate 1.3% among 370,000; AID 651821, 2012;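 active = inhibition above the plate cutoff, the mean of all test compounds on that plate plus 3 SD, cut at about 35% in these data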;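 also: 0% = DMSO alone and 100% = 100 µM mitoxantrone as full dye displacement; higher means more dye released from RNA so lower well fluorescence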
MPTP inh: mitochondrial permeability transition pore inhibitors, primary screen, biochemical, isolated mouse mitochondria, absorbance | Ca2+ swelling absorbance, 30 min | hit rate 1.4% among 360,000 | inhibition, % at 10 µM;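 active = inhibition of 50% or more, scaled per plate between neutral and stimulator controls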;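 also: 0% = DMSO wells given calcium and 100% = 1 mM EGTA wells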
rCAG binder conf: small molecules binding CAG repeat RNA – biochemical, fluorescence, confirmation; hit rate 70% among 4,300; r(CAG) RNA repeat, TO-PRO-1 dye displacement fluorescence; inhibition, % at 3 µM; AID 652065, 2013; shares compounds with rCAG RNA binder;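 active = inhibition above a per-plate cutoff, the mean inhibition of sample wells plus 3 SD, cut at about 35% in these data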;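 also: loss of TO-PRO-1 fluorescence as compound displaces dye from 1x1 AA loop RNA; 0% = DMSO only wells and 100% = 100 µM mitoxantrone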
dCAG dye counter: displacement of TO-PRO-1 from CAG DNA duplex, counter-screen for rCAG RNA repeat binder project, biochemical, fluorescence, TO-PRO-1 dye, d(CAG) DNA oligo; shares compounds with rCAG RNA binder; d(CAG) DNA oligo TO-PRO-1 dye displacement; inhibition, % at 3 µM; hit rate 94% among 4,300; AID 652068, 2013;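 active = inhibition above its plate's cutoff, the mean test-well inhibition plus 3 SD, cut at about 4.8% in these data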;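 also: 0% = DNA dye mix with DMSO and 100% = 100 µM mitoxantrone; hits displace the dye from DNA and so lower well fluorescence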
* hit, by the source's call.

For CC(C)NC(=O)CSc1c2c(nc3ccccc13)CCCC2 the results were GRIN3A LBD mod -17, FAS-TE inh -6, Myeloid diff 2 inactive, rCAG RNA binder -2 and MPTP inh 0.
O=C(COC(=O)/C=C/c1ccc(Cl)cc1)NCCC1=CCCCC1 was read as GRIN3A LBD mod 0, FAS-TE inh -4, Myeloid diff 2 inactive, rCAG RNA binder -6 and MPTP inh 9.
`COc1ccc(C=C2C(=O)c3ccccc3C2=O)cc1O` gave GRIN3A LBD mod -2, FAS-TE inh -4, Myeloid diff 2 inactive, rCAG RNA binder 23 and MPTP inh 12.
O=C1N=c2ccccc2=C1c1sc(=S)n(NC(=O)c2ccccc2)c1O was read as GRIN3A LBD mod 31*, FAS-TE inh -3, Myeloid diff 2 inactive, rCAG RNA binder 61*, MPTP inh 23, rCAG binder conf 41* and dCAG dye counter 20*.
For COC(=O)[C@]12C[C@H](CC(=O)NCc3cccc4ccccc34)C(=O)N(Cc3ccc4c(c3)OCO4)C1=C[C@H](C(C)C)O[C@@H]2C1CC1 the results were rCAG RNA binder 8.
COc1cc(NC(=O)c2ccccc2)c(OC)cc1NC(=O)CSc1[nH]c(=O)cc(C)c1C#N was read as GRIN3A LBD mod 2, FAS-TE inh -2, Myeloid diff 2 inactive, rCAG RNA binder 8 and MPTP inh 0.
For Cc1ccc(NC(=O)c2nc[nH]c2C(=O)N[C@@H](C)c2ccccc2)cc1 the results were GRIN3A LBD mod -2, FAS-TE inh 43, Myeloid diff 2 inactive, rCAG RNA binder 6 and MPTP inh 2.
`COC(=O)c1cccc(CSc2nc(-c3ccccc3)c(C#N)c(=O)[nH]2)c1` gave GRIN3A LBD mod -5, FAS-TE inh 6, Myeloid diff 2 inactive, rCAG RNA binder 75*, MPTP inh 2, rCAG binder conf 63* and dCAG dye counter 23*.
`C(=N\Nc1nnnn1-c1ccccc1)/c1ccncc1` gave GRIN3A LBD mod 1, FAS-TE inh -13, Myeloid diff 2 inactive, rCAG RNA binder 0 and MPTP inh -4.
`CC(=O)CSc1nsc(SCC(C)=O)c1C#N` gave GRIN3A LBD mod 3, FAS-TE inh 4, Myeloid diff 2 inactive, rCAG RNA binder 35*, MPTP inh 4, rCAG binder conf 38* and dCAG dye counter 18*.
`c1ccc(-c2nc(NCc3cccnc3)c3ccccc3n2)cc1` gave GRIN3A LBD mod -10, FAS-TE inh 8, Myeloid diff 2 inactive and MPTP inh 0.
Screening O=C1CCCC2=C1C(c1cn(-c3ccccc3)nc1-c1cccs1)c1c([nH]c(=O)[nH]c1=O)N2 (configuration not stated) returned GRIN3A LBD mod -2, FAS-TE inh -2, Myeloid diff 2 inactive, rCAG RNA binder 39*, MPTP inh -2, rCAG binder conf 27 and dCAG dye counter 15*.
For CN1C(=O)/C(=C/c2ccc(-c3ccccc3[N+](=O)[O-])o2)SC1=Nc1ccc(Cl)c(C(=O)O)c1 the results were GRIN3A LBD mod -5, FAS-TE inh 28, Myeloid diff 2 inactive, rCAG RNA binder 43*, MPTP inh 10, rCAG binder conf 85* and dCAG dye counter 51*.
`Cc1ccc(O)c(N=CC2=C(O)c3ccccc3C2=O)c1` gave GRIN3A LBD mod -12, FAS-TE inh 18, Myeloid diff 2 inactive, rCAG RNA binder 51*, MPTP inh 4, rCAG binder conf 42* and dCAG dye counter 18*.
For O=C(Nc1cccc(Br)c1)c1ccc2nc(N3C(=O)CCC3=O)sc2c1 the results were GRIN3A LBD mod 14*, FAS-TE inh 12, Myeloid diff 2 inactive, rCAG RNA binder 44*, MPTP inh 2, rCAG binder conf 27 and dCAG dye counter 9.7*.
Screening CCC(C)NC(=O)CSc1nc(-c2cccs2)cc(C(F)(F)F)n1 (configuration not stated) returned GRIN3A LBD mod 0, FAS-TE inh 1, Myeloid diff 2 inactive, rCAG RNA binder -6 and MPTP inh 2.
`C[C@@H]1CN([C@@H](C)CO)C(=O)CCCn2nncc2CO[C@@H]1CN(C)C(=O)c1ccc(N2CCN(C)CC2)cc1` gave FAS-TE inh -7, Myeloid diff 2 inactive, rCAG RNA binder 0 and MPTP inh -3.
O=C(CCN1C(=O)S/C(=C\c2ccccc2)C1=O)Nc1ccc(O)cc1C(=O)O was read as GRIN3A LBD mod -3, FAS-TE inh -3, Myeloid diff 2 inactive, rCAG RNA binder 46*, MPTP inh 0, rCAG binder conf 33 and dCAG dye counter 8.4*.
Screening O=C(c1ccc(NC(=O)C(c2ccccc2)c2ccccc2)cc1)c1ccc(C(=O)O)c(C(=O)O)c1 returned GRIN3A LBD mod 3, FAS-TE inh -4, Myeloid diff 2 inactive, rCAG RNA binder 42*, MPTP inh -2, rCAG binder conf 18 and dCAG dye counter 3.
Screening O=C(NCCCCCCNC(=O)OCc1ccccc1)OCc1ccccc1 returned GRIN3A LBD mod 1, FAS-TE inh -3, Myeloid diff 2 inactive, rCAG RNA binder 0 and MPTP inh 3.
`COc1ccc2[nH]c(C(=O)O)c(NS(=O)(=O)c3ccc(C)cc3C)c2c1` gave GRIN3A LBD mod -6, FAS-TE inh -8, Myeloid diff 2 inactive, rCAG RNA binder 49*, MPTP inh -1, rCAG binder conf 24 and dCAG dye counter 4.9*.
For CCOC(=O)c1cnc2ccc(OC)cc2c1Nc1ccc2c(c1)OCCO2 the results were GRIN3A LBD mod 2, FAS-TE inh 21, Myeloid diff 2 inactive, rCAG RNA binder -6 and MPTP inh 4.
`Oc1ccccc1-c1cc(-c2ccco2)[nH]n1` gave GRIN3A LBD mod -1, FAS-TE inh 0, Myeloid diff 2 inactive, rCAG RNA binder 24 and MPTP inh 10.
